Results on 14 compounds are retold here after PubChem BioAssay.

The nature of experiment [1]: inhibitors of TNFa-induced NFkB p65 translocation, primary screen, imaging, HUVEC, MLSMR starter and 10KST1 sets (AID 438;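 active = inhibition above 20% together with a positive visual image hit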;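 note: compound added about 3h40 before a 20 min TNFalpha stimulation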;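 for inhibition: signal is the nuclear over cytoplasmic p65 intensity ratio per well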). Conditions: HUVEC TNFa-induced p65 nuclear translocation; cell count: measured here: nuclei count (cytotoxicity indicator), at 2.08 µM; inhibition: at 2 µM, stronger effect = higher value, 0% TNFa-plus-vehicle, 100% no-TNFa wells.
Experiment [2] is described as follows: reduction of polyQ htt aggregates in cells – imaging, exon1htt(103Q)mCFP cells, high-content imaging, primary screen (AID 483;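 active = visual image review flags a hit and inhibition of aggregation exceeds 20%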;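 note: compound exposure lasted 3 days before fixation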;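 for nuclei count: percent of the per-plate median nuclei count of sample wells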). Particulars: exon1htt(103Q)mCFP cell line, aggregate imaging, at 2 µM; inhibition of aggregation: stronger effect = higher value; nuclei count: measured here: cell count, toxicity.
Experiment [3] is described as follows: endothelial E-selectin expression blockers – imaging, HUVEC, immunofluorescence, MLSMR starter and 10KST1 sets, primary screen (AID 487;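 active = visually confirmed hit in the image check and inhibition above 20%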;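 for inhibition: signal is fraction of cell area covered by stained E-selectin grains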;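 for nuclei count: 100% = median nuclei count of all wells on the same plate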). Conditions: HUVEC TNFalpha-induced E-selectin immunofluorescence imaging, at 2 µM; inhibition: stronger effect = higher value; nuclei count: measured here: cell number, toxicity.
For experiment [4], the target named is Voltage-gated potassium channel subunit beta-2 (Rattus norvegicus) (UniProt P62483). The experiment can be described thus: inhibitors of rat Kvbeta2 reductase activity – biochemical, NADPH fluorescence, primary screen (AID 622;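 active = fluorescence slope higher than the sample average by over 3 SD, cut at about -0.22 in these data, passing the limit was not always enough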;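 note: slope of raw intensity against log time taken from 70 to 1610 s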). Particulars: recombinant KvBeta, 4-cyanobenzaldehyde reduction, at 10 µM, stronger effect = higher value.
Sequence of Voltage-gated potassium channel subunit beta-2 (Rattus norvegicus) (P62483 whole entry, looked up): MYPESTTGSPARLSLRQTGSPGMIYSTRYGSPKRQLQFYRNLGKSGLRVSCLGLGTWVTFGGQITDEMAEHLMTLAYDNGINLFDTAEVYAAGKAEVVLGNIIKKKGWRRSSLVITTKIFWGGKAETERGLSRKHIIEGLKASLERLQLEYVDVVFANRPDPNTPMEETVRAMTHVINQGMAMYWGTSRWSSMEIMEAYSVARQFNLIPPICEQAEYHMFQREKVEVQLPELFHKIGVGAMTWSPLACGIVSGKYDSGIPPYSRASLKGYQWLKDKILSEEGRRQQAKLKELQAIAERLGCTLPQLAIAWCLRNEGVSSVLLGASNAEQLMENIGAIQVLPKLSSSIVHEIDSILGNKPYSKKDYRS
For experiment [5] the target is unchanged. As to the kind of experiment: enhancers of rat Kvbeta2 NADPH turnover – biochemical, NADPH fluorescence, primary screen (AID 623;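 active = NADPH fluorescence slope more negative than the mean of all samples by about 3 SD, 99.7% confidence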;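 note: fluorescence intensity change per second fitted from 20 to 320 s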). Conditions: Recombinant KvBeta, NADPH fluorescence decrease slope, 10 min; at 10 µM; stronger effect = lower value.
Experiment [6] has as its target Alpha-2C adrenergic receptor (Homo sapiens) (UniProt P18825). As to the kind of experiment: compounds altering alpha2C-coupled GIRK flux – cell-based, HEK293 alpha2C/GIRK1/2, thallium flux, primary screen (AID 624;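 active = fluorescence slope after compound addition differing from the mean of all screened samples at 99.7% confidence, in either direction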;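 note: slope of fluorescence ratio to pre-addition baseline per second over 15 to 24 s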). Particulars: thallium flux BTC fluorescence, at 10 µM, actives lie on both sides.
Experiment [7] is described as follows: blockers of RIG-like receptor reporter activation – cell-based, Sendai virus stimulus, luciferase, 10K MLSCN set, TLR/RLR signaling modifier project, primary screen (AID 602276).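 Note: firefly luciferase from ISG56 promoter only with Renilla not read in this screen; 0% = Sendai virus plus DMSO and 100% = medium plus DMSO without virus.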 Conditions: HEK293 RL24 IRF3 luciferase reporter, at 10 µM, stronger effect = higher value. (In a reporter assay the amount or activity of a reporter protein is the signal.)
The nature of experiment [8]: TLR3 IRF3 reporter activation blockers – cell-based, poly I:C stimulus, luciferase, 10K MLSCN set, primary screen (AID 602277;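 active = inhibition of the reporter signal at or above 50%; inactive = inhibition below 50%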). Particulars: HEK293-TLR3 RL24 IRF3 luciferase reporter, at 10 µM, stronger effect = higher value.

Molecules are shown by their SMILES. Activity calls are given as the source filed them.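 Rule for the calls, unless noted: active = inhibition at or above 50% at 10 µM; inactive = inhibition below 50%.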

Sequence of Alpha-2C adrenergic receptor (Homo sapiens) (P18825 whole entry, looked up): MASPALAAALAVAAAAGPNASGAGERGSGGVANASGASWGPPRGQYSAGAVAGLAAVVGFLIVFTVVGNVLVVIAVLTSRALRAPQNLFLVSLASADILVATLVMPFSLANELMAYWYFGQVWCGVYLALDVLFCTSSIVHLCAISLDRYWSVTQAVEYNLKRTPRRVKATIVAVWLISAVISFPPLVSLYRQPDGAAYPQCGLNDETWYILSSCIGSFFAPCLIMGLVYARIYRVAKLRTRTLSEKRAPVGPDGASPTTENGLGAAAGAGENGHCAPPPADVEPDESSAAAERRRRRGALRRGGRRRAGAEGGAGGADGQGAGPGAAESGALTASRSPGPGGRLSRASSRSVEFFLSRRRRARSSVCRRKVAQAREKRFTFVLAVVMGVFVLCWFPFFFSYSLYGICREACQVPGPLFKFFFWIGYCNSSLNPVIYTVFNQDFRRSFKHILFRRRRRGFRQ

`Cc1ccc(NC(=O)c2cc(-c3ccc(C)o3)nc3ccccc23)nc1`: the cell count in experiment [1] is 414. The inhibition (as a rule, the relative decrease from the control value, in per cent) in experiment [1] is 6.3% (inactive); in experiment [3], 21.6% (inactive); in experiment [7], -2.84% (inactive); in experiment [8] it was -17% (inactive). The inhibition of aggregation in experiment [2] was -7.9% (inactive). The nuclei count was found to be 113% in experiment [2] and 106% in experiment [3]. For the same compound, the fluorescence slope in experiment [4] was -0.12 (active). Moreover, the NADPH fluorescence slope in experiment [5] was 9.6e-06 (inactive). The slope in experiment [6] was 0.00591 (inactive).

With `O=C(Cn1nc(Cc2ccncc2)c2ccccc2c1=O)N1CCN(C(=O)c2ccco2)CC1`, in experiment [1], the cell count is 780. The inhibition in experiment [1] was -7.3% (inactive); in experiment [3], -15.2% (inactive); in experiment [7], -0.346% (inactive); in experiment [8], 21.1% (inactive). Moreover, the inhibition of aggregation in experiment [2] is -29.3% (inactive). For the same compound, the nuclei count in experiment [2] was determined as 110%; in experiment [3], 112%. Moreover, in experiment [4], the fluorescence slope is -0.58 (inactive). For the same compound, the NADPH fluorescence slope in experiment [5] is -2.7e-05 (inactive). The slope in experiment [6] was 0.0062 (inactive).

For the compound `CCOC(=O)N1CCC(N2CC34C=CC(O3)C(C(=O)O)C4C2=O)CC1` (centres undefined), the cell count in experiment [1] worked out at 811. For the same compound, the inhibition is 4.4% (inactive) in experiment [1], -9.6% (inactive) in experiment [3], 4.63% (inactive) in experiment [7] and 12.4% (inactive) in experiment [8]. Moreover, the inhibition of aggregation in experiment [2] was 14.5% (inactive). The nuclei count stood at 106% in experiment [2] and 114% in experiment [3]. For the same compound, the fluorescence slope in experiment [4] is -0.552 (inactive). In addition, the NADPH fluorescence slope in experiment [5] was 2.3e-05 (inactive). Further, the slope in experiment [6] was 0.00719 (inactive).

For the compound `Cc1cccc2sc(NC(=O)Cn3cccc3)nc12`, in experiment [1], the cell count was 518. In addition, the inhibition in experiment [1] is -1.1% (inactive); in experiment [3], -13.1% (inactive); in experiment [7], -3.68% (inactive); in experiment [8], -14% (inactive). Also, in experiment [2], the inhibition of aggregation is -6.6% (inactive). Moreover, the values for the nuclei count in experiment [2] and in experiment [3] were 59.1% and 100%, respectively. Moreover, the fluorescence slope in experiment [4] was -0.603 (inactive). For the same compound, the NADPH fluorescence slope in experiment [5] was -2.8e-05 (inactive). Besides, the slope in experiment [6] is 0.0115 (active).

For `Cn1nnnc1SCC(=O)N1CCN(c2cccc(Cl)c2)CC1`, in experiment [1], the cell count turned out to be 360. Besides, the inhibition in experiment [1] is -2.9% (inactive); in experiment [3] it was -206% (inactive); in experiment [7], 7.81% (inactive); in experiment [8], 11.3% (inactive). For the same compound, the inhibition of aggregation in experiment [2] was 10.8% (inactive). The values for the nuclei count in experiment [2] and in experiment [3] were 94.4% and 115%, respectively. In experiment [4], the fluorescence slope is -0.619 (inactive). Also, in experiment [5], the NADPH fluorescence slope is -2.9e-06 (inactive). Moreover, the slope in experiment [6] is 0.00492 (inactive).

In the case of `Cc1ccccc1Nc1nc(N)nc(CSCc2c(C)noc2C)n1`, the cell count in experiment [1] was 347. In addition, the inhibition in experiment [1] was -15.8% (inactive); in experiment [3], -16.2% (inactive); in experiment [7], -21.3% (inactive); in experiment [8] it was -33.2% (inactive). For the same compound, the inhibition of aggregation in experiment [2] was -2.4% (inactive). The nuclei count in experiment [2] is 93.8%; in experiment [3], 117%. The fluorescence slope in experiment [4] was -0.361 (inactive). Also, in experiment [5], the NADPH fluorescence slope was -5.1e-05 (inactive). Also, in experiment [6], the slope was 0.00597 (inactive).

Regarding `c1cn(C23CC4CC(CC(C4)C2)C3)cn1`, in experiment [1], the cell count was 362. Besides, the inhibition in experiment [1] was 0.8% (inactive); in experiment [3], 45.7% (inactive); in experiment [7], 11.8% (inactive); in experiment [8], 16.7% (inactive). Besides, in experiment [2], the inhibition of aggregation is -9.2% (inactive). For the same compound, the nuclei count amounted to 108% in experiment [2] and 110% in experiment [3]. Further, in experiment [4], the fluorescence slope was -0.489 (inactive). The NADPH fluorescence slope in experiment [5] was -5.6e-05 (inactive). Besides, the slope in experiment [6] was 0.00411 (inactive).

On to `COc1ccc(CCN2CC(O)=C(c3nc4ccccc4c(=O)[nH]3)C2=N)cc1OC`, for which the cell count in experiment [1] stood at 642. Besides, the inhibition in experiment [1] is -0.8% (inactive); in experiment [3], -35.6% (inactive); in experiment [7] it was 2.39% (inactive); in experiment [8], 7.15% (inactive). Also, in experiment [2], the inhibition of aggregation is -7.4% (inactive). The nuclei count was 83.2% in experiment [2] and 98.6% in experiment [3]. Also, the fluorescence slope in experiment [4] was -0.489 (inactive). Also, the NADPH fluorescence slope in experiment [5] was -1e-06 (inactive). In experiment [6], the slope is 0.00682 (inactive).

Regarding `Cn1c(=O)cc(NCCc2ccccc2)[nH]c1=O`, the cell count in experiment [1] was determined as 304. For the same compound, the inhibition was 3.4% (inactive) in experiment [1], -199% (inactive) in experiment [3], 7.54% (inactive) in experiment [7] and 27.3% (inactive) in experiment [8]. For the same compound, the inhibition of aggregation in experiment [2] is -8% (inactive). In addition, the nuclei count in experiment [2] came out at 116%; in experiment [3], 156%. For the same compound, the fluorescence slope in experiment [4] is -0.43 (inactive). The NADPH fluorescence slope in experiment [5] was -0.0001 (inactive). Also, the slope in experiment [6] is 0.00647 (inactive).

Consider `COC(=O)[C@H](C)NC(=O)NCc1ccc(F)cc1`, for which the cell count in experiment [1] was found to be 589. Moreover, the inhibition in experiment [1] is -23.8% (inactive); in experiment [3], -131% (inactive); in experiment [7] it was 6.37% (inactive); in experiment [8], -35.7% (inactive). Also, the inhibition of aggregation in experiment [2] was 24.3% (inactive). Moreover, the results for the nuclei count in experiment [2] and in experiment [3] were 100% and 96.1%, respectively. The fluorescence slope in experiment [4] was -0.622 (inactive). Moreover, the NADPH fluorescence slope in experiment [5] is -1.3e-05 (inactive). For the same compound, the slope in experiment [6] was 0.00843 (inactive).

Regarding `Cc1ccc(CCNC(=O)C2CCN(S(=O)(=O)c3c(C)nn(C)c3C)CC2)cc1`, in experiment [1], the cell count was determined as 621. For the same compound, the inhibition in experiment [1] was 6.1% (inactive); in experiment [3], -8.4% (inactive); in experiment [7], -5.1% (inactive); in experiment [8], 6.19% (inactive). Further, in experiment [2], the inhibition of aggregation was -21.9% (inactive). Further, the nuclei count in experiment [2] is 105%; in experiment [3], 116%. For the same compound, the fluorescence slope in experiment [4] is -0.618 (inactive). The NADPH fluorescence slope in experiment [5] was -5.1e-06 (inactive). Further, the slope in experiment [6] is 0.00762 (inactive).

`COc1ccc(-c2[nH]c(-c3cccc(OC)c3)nc2SCC(=O)NCc2ccco2)cc1`: the cell count in experiment [1] was 672. Further, the inhibition is 10.5% (inactive) in experiment [1], -5.4% (inactive) in experiment [3], 10.3% (inactive) in experiment [7] and 4.41% (inactive) in experiment [8]. Besides, the inhibition of aggregation in experiment [2] was 5.3% (inactive). For the same compound, the values for the nuclei count in experiment [2] and in experiment [3] were 102% and 124%, respectively. Moreover, the fluorescence slope in experiment [4] is -0.484 (inactive). Moreover, the NADPH fluorescence slope in experiment [5] is -1.7e-05 (inactive). Moreover, the slope in experiment [6] is 0.00547 (inactive).

For `CCOC(=O)c1cc(C(C)(C)C)oc1CN`, the cell count in experiment [1] turned out to be 667. The inhibition in experiment [1] was -1% (inactive); in experiment [3] it was -1.1% (inactive); in experiment [7], 15.2% (inactive); in experiment [8], 21.7% (inactive). Also, in experiment [2], the inhibition of aggregation was 1.2% (inactive). For the same compound, the nuclei count was found to be 98.7% in experiment [2] and 102% in experiment [3]. Further, in experiment [4], the fluorescence slope was -0.495 (inactive). Further, in experiment [5], the NADPH fluorescence slope was -4.4e-05 (inactive). The slope in experiment [6] is 0.00475 (inactive).

Consider `COc1cccc(CN2CCN(C(=O)c3ccco3)CC2)c1OC`, for which, in experiment [1], the cell count was 513. In addition, the inhibition in experiment [1] is 13.6% (inactive); in experiment [3], -347% (inactive); in experiment [7] it was 11.8% (inactive); in experiment [8], 8.85% (inactive). In experiment [2], the inhibition of aggregation was -4.9% (inactive). Moreover, the results for the nuclei count in experiment [2] and in experiment [3] were 100% and 128%, respectively. Besides, in experiment [4], the fluorescence slope is -0.595 (inactive). The NADPH fluorescence slope in experiment [5] was 1.5e-05 (inactive). Besides, the slope in experiment [6] is 0.00742 (inactive).
